Experiments:
[1] = system: Botulinum neurotoxin type F light chain protease (Clostridium botulinum); assay: Clostridium botulinum type F light chain protease inhibitors, microsphere substrate cleavage, validation (AID 588459); conditions: multiplex microsphere protease substrate cleavage assay, flow cytometry; at 10 µM; active compounds read high
[2] = target: Botulinum neurotoxin type A (Clostridium botulinum) (UniProt P0DPI0); assay: BoNT/A light chain protease inhibitors, biochemical, multiplex microsphere flow cytometry, validation set (AID 588460); conditions: at 10 µM, active compounds read high
[3] = target: Lethal factor (Bacillus anthracis) (UniProt P15917); assay: Bacillus anthracis lethal factor inhibition, microsphere flow cytometry protease assay, validation at 10 µM (AID 588461); conditions: multiplex microsphere protease cleavage assay, active compounds read high

Measured: inhibition

Sequence of Lethal factor (Bacillus anthracis) (P15917 whole entry, looked up): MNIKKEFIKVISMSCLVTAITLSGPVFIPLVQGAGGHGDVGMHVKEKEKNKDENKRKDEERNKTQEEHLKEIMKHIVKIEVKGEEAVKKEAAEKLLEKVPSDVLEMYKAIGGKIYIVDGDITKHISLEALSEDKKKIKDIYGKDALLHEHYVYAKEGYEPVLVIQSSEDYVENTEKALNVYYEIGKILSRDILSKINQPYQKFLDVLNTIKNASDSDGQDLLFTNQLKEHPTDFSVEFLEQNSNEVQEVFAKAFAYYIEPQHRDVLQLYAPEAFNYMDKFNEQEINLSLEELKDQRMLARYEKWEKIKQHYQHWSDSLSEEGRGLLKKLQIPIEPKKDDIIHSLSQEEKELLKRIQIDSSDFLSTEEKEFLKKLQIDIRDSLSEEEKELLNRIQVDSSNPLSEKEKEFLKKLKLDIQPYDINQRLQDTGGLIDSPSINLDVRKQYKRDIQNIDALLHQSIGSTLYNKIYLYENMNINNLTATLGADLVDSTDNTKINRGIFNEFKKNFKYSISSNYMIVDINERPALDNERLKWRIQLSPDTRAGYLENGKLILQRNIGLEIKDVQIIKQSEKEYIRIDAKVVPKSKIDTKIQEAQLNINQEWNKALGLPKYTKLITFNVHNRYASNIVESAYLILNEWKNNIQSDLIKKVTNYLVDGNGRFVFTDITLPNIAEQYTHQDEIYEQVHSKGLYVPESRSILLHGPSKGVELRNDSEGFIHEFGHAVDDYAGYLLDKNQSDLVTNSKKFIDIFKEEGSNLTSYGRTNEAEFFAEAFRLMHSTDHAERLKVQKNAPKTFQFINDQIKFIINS
Sequence of Botulinum neurotoxin type A (Clostridium botulinum) (P0DPI0 whole entry, looked up): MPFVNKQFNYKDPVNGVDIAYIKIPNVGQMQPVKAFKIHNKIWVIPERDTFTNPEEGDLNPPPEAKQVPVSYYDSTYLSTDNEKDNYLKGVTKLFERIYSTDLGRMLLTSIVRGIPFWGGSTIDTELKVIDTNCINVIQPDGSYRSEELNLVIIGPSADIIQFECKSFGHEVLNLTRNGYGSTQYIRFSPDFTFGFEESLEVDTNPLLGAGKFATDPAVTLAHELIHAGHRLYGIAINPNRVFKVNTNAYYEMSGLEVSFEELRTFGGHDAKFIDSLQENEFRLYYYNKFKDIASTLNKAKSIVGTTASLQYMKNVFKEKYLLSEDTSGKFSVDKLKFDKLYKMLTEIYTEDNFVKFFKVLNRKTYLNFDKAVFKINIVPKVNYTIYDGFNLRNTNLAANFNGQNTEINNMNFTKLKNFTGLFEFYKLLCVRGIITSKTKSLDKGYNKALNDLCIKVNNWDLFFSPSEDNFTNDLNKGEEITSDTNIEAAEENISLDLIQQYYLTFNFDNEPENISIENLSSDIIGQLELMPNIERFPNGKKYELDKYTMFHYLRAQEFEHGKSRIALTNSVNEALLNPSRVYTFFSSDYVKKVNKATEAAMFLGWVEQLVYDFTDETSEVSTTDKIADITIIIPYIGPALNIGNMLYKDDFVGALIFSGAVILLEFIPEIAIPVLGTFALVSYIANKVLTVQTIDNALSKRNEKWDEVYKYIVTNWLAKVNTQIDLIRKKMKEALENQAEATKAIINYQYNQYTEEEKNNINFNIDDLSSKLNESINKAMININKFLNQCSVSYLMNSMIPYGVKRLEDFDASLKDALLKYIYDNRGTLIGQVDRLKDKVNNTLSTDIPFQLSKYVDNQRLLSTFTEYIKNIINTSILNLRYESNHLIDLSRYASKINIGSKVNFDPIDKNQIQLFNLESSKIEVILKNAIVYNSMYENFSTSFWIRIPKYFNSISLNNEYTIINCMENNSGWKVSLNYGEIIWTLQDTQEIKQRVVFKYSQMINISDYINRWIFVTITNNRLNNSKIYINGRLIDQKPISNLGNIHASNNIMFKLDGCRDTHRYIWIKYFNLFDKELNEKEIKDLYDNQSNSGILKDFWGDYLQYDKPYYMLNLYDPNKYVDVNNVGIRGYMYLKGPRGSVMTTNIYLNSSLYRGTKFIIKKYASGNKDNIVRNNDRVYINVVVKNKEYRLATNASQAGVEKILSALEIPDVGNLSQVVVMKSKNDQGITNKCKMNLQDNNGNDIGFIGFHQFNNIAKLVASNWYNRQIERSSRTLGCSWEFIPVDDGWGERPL

Cc1cc(C)c2c(CCl)cc(=O)oc2c1
inactive: [1] -4.3% | [2] -1.5% | [3] -3.4%

CCCCNc1ccc(C(=O)OCCN(C)C)cc1
inactive: [1] 0.2% | [2] 0.4% | [3] 2.7%

O=C(NCc1ccc(N2CCCC2=O)cc1)c1cccc(Cl)c1
inactive: [1] -4.5% | [2] -2.2% | [3] 1%

COC(=O)c1cc(-c2ccc(OC)c(OC)c2)on1
inactive: [1] 6.2% | [2] 1.7% | [3] 0.1%

Cc1cc(OC(=O)CNC(=O)OC(C)(C)C)c2c(C)cc(=O)oc2c1
inactive: [1] -0.2% | [2] -0.7% | [3] 5.4%

O=C(c1ccc(Cl)cc1)C1CCCN(C(=O)/C=C/c2ccccn2)C1 (stereo unspecified)
inactive: [1] 2.6% | [2] -0.7% | [3] 6%

COc1ccc(/C=C/C(=O)Nc2ccccc2C(=O)O)cc1OC
inactive: [1] 2.5% | [2] -0.9% | [3] -6%

CC(C[N+](C)(C)C)OC(N)=O (stereo unspecified)
inactive: [1] -0.5% | [2] -0.4% | [3] 6.6%

Cc1cn([C@H]2C[C@H](N=[N+]=[N-])[C@@H](CO)O2)c(=O)[nH]c1=O
inactive: [1] 2.4% | [2] 0.2% | [3] -2.8%

CC(C)(C)C(=O)N1CCCC1C(=O)O (stereo unspecified)
inactive: [1] -1% | [2] -1.2% | [3] -0.9%

Cc1ccc(SCC(=O)Nc2nccs2)cc1
inactive: [1] -4.8% | [2] -0.5% | [3] -5.6%

COc1ccc(C(=O)Nc2nc3ccccc3c(=O)[nH]2)cc1
inactive: [1] -3.3% | [2] -2.3% | [3] -0.8%

Cc1ccc([N+](=O)[O-])cc1NC1OC(CO)C(O)C1O (stereo unspecified)
inactive: [1] 1.5% | [2] -1.1% | [3] -1.7%

CC12COC3(C(=O)Nc4ccc(F)cc4)CC1CCC32C (stereo unspecified)
inactive: [1] 3.3% | [2] 1% | [3] -1.8%

C[C@]12CC[C@@H]3c4ccc(O)cc4CC[C@H]3[C@@H]1CC[C@@H]2O
inactive: [1] 3.3% | [2] 1.1% | [3] -1.3%

CN1CCN(C2=Nc3cc(Cl)ccc3Nc3ccccc32)CC1
inactive: [1] -0.2% | [2] -0.4% | [3] -6.6%

O=C(CCCn1c(=O)oc2ccccc21)N1CCN(c2ccc(F)cc2)CC1
inactive: [1] 1.1% | [2] 0.2% | [3] -4.7%

S=C(NCCOCCOCCNC(=S)Nc1ccccc1)Nc1ccccc1
inactive: [1] 1.9% | [2] 2% | [3] -3.8%

CC12CN3CC(C)(CN(C1)C3c1ccc(Cl)cc1Cl)C2=O (stereo unspecified)
inactive: [1] -0.6% | [2] 0.5% | [3] 0.1%

CN(C)CCN(Cc1ccccc1)c1ccccn1
inactive: [1] 2.2% | [2] 0% | [3] -0.2%

CNC(=O)Oc1ccc2c(c1)[C@]1(C)CCN(C)[C@@H]1N2C
inactive: [1] -0.4% | [2] 1.1% | [3] 0.5%

Cc1nc2ccccc2n1CC(O)Cn1c2ccccc2c2ccccc21 (stereo unspecified)
inactive: [1] 2.9% | [2] -0.1% | [3] -0.7%

COc1ccc(/C=C2\CCc3ccccc3C2=O)c(OC)c1OC
inactive: [1] 6.4% | [2] 0.8% | [3] 3.9%

COc1ccc(C2NC(=O)c3ccccc3N2)cc1OC (stereo unspecified)
inactive: [1] -2.5% | [2] -0.1% | [3] -2.9%

O=C(NC(=S)Nc1nc(-c2ccccc2)cs1)c1ccco1
inactive: [1] 4.3% | [2] -0.2% | [3] -0.3%

Cc1ccsc1C1NC(=O)c2ccccc2N1 (stereo unspecified)
inactive: [1] -6.7% | [2] -1.3% | [3] -5.3%

O=C(/C=C/c1ccc(F)cc1)N1CC[C@@]2(O)CCCC[C@H]2C1
inactive: [1] -2.9% | [2] -2.2% | [3] 5.2%

Reference: PubChem BioAssay
